Numbering of substitutions follows the chain as printed.
Experiments:
Assay in all cases: protein-binding microarray (PBM); PBM: ~300 nM protein, 6 mM HEPES pH 7.8, 80 mM KCl, 0.5 mM EDTA, 0.5 mM EGTA, 6% glycerol, 35 ng/ul poly-dIdC, 1% milk, 1 h, room temperature; Ap Aiptasia and Nv Nematostella (sea anemones) / Co Capsaspora / Aq Amphimedon (sponge) / Dm Drosophila / Hu human; RHD is the Rel homology domain; high values mean tight binding
Conditions in all cases: dsDNA, one strand shown
GST-Ap-NF-kB RHD = biological target: T1, GST-Ap-NF-kB RHD (Exaiptasia pallida (Aiptasia), UniProt A0A913YAJ5 2-422)
T1 sequence: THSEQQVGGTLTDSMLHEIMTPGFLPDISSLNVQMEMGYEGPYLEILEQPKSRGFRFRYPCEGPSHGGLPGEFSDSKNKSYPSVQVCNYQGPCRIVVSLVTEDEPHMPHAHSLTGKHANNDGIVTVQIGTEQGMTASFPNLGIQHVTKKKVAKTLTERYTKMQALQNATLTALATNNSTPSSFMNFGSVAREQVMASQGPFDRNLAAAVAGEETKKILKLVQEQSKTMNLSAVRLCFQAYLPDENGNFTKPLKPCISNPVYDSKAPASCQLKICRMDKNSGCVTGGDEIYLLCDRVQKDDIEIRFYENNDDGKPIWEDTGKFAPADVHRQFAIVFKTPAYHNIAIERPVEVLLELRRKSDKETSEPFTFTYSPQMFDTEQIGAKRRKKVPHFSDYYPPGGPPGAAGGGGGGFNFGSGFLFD

[1] = biological target: T2, GST-Nv-NF-kB (Cys allele) (Nematostella vectensis, UniProt E5G601 2-411)
T2 sequence: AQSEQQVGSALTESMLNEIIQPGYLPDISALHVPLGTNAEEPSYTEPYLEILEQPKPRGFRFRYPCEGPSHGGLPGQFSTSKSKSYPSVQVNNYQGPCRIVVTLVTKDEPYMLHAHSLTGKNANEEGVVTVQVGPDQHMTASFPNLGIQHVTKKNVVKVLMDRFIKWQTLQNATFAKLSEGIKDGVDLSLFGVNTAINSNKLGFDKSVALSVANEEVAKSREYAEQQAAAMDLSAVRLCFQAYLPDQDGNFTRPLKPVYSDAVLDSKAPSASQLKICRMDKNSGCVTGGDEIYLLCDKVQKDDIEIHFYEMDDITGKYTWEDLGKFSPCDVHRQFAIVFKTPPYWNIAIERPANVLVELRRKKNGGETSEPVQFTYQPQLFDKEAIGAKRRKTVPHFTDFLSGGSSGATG

[2] = biological target: T3, GST-Nv-NF-kB (Ser allele) (Nematostella vectensis, UniProt A7UNT2 2-411)
T3 sequence: T2 sequence with Q21R, C66S, S207N, E215Q, V217A, E225K, A268E, D399E

GST-Co-NF-kB = biological target: T4, GST-Co-NF-kB (Capsaspora owczarzaki, UniProt F1ARL5 200-546)
T4 sequence: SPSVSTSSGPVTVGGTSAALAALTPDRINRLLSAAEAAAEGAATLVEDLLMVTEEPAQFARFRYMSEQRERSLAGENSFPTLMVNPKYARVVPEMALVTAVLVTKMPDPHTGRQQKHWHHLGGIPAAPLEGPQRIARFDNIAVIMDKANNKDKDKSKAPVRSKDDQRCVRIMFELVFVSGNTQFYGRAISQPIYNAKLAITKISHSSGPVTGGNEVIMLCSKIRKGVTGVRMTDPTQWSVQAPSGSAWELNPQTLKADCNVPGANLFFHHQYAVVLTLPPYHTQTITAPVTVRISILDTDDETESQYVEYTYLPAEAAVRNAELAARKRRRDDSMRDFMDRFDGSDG

GST-Dm-Relish = biological target: T5, GST-Dm-Relish (Drosophila melanogaster, UniProt Q94527 99-473)
T5 sequence: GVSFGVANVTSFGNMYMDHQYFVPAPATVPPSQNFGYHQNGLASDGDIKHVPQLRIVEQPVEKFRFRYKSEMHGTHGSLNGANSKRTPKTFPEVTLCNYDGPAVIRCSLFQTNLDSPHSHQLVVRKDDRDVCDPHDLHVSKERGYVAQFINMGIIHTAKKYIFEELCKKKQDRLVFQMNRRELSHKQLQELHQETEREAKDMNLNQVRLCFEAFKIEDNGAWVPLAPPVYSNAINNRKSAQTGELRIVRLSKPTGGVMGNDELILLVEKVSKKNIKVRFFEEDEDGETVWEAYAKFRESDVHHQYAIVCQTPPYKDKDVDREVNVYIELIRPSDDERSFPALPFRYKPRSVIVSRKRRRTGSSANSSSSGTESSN

GST-Aq-NF-kB = biological target: T6, GST-Aq-NF-kB (Amphimedon queenslandica, UniProt A9Y5G7 2-389)
T6 sequence: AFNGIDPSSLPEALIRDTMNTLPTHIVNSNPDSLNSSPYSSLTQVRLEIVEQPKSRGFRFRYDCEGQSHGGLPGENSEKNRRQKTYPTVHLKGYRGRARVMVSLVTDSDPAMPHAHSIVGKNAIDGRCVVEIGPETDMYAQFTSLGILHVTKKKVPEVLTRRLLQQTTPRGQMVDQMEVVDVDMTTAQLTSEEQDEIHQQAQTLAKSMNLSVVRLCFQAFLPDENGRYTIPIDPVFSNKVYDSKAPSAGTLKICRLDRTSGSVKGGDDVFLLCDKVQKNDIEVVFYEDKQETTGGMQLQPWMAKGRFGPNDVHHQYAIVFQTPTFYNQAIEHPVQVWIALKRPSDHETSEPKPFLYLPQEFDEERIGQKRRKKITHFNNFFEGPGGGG

GST-Hu-p50 = GST-Hu-p50 (Homo sapiens, UniProt P19838 7-356)
Chain of GST-Hu-p50 (P19838 7-356): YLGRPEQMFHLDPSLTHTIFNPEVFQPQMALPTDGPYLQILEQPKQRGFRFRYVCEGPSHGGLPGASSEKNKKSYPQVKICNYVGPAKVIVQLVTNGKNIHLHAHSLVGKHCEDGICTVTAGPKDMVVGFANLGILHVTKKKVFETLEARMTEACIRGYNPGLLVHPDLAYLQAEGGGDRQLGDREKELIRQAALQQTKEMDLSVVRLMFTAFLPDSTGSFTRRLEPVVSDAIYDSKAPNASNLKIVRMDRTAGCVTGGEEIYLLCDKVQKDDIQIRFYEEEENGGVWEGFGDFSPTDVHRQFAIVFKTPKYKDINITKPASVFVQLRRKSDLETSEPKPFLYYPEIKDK

Sequence | binding signal (GST-Ap-NF-kB RHD) [z-score] | binding signal [1] [z-score] | binding signal [2] [z-score] | binding signal (GST-Co-NF-kB) [z-score] | binding signal (GST-Dm-Relish) [z-score] | binding signal (GST-Aq-NF-kB) [z-score] | binding signal (GST-Hu-p50) [z-score]
CCGATTAACATCAGGGGAGTACCTGATGTTAATCGGGTCTTGATTCGCTTGACGCTGCTG | 7.52 | 5.33 | 6.46 | 3.7 | 7.86 | 7.18 | 4.93
CCGATTAACATCAGTTTTCCCCATGATGTTAATCGGGTCTTGATTCGCTTGACGCTGCTG | 6.49 | 7.03 | 9.09 | 9.45 | 3.42 | 4.82 | 5.76
CCGATTAACATCAGGAAACTCCCTGATGTTAATCGGGTCTTGATTCGCTTGACGCTGCTG | 5.65 | 7.91 | 4.86 | 1.88 | 5.39 | 9.07 | 5.86
CCGATTAACATCAGGGGGAAAAATGATGTTAATCGGGTCTTGATTCGCTTGACGCTGCTG | 6.66 | 7.33 | 9.96 | 11.6 | 4.64 | 5.88 | 7.07
CCGATTAACATCAAAACTCCCCGTGATGTTAATCGGGTCTTGATTCGCTTGACGCTGCTG | 7.7 | 6.47 | 6.9 | 5.87 | 7.5 | 6.24 | 5.74
CCGATTAACATCAGATTTCCCCATGATGTTAATCGGGTCTTGATTCGCTTGACGCTGCTG | 7.4 | 8.26 | 9.52 | 8.5 | 3.76 | 5.45 | 6.16
CCGATTAACATCAATCTCCCCCATGATGTTAATCGGGTCTTGATTCGCTTGACGCTGCTG | 6.53 | 4.32 | 6.24 | 8.65 | 2.05 | 3.51 | 5.94
CCGATTAACATCAGGGAGTCCCCTGATGTTAATCGGGTCTTGATTCGCTTGACGCTGCTG | 10.9 | 8.88 | 7.04 | 4.05 | 10.7 | 9.35 | 6.52
CCGATTAACATCAGGGAATACCCTGATGTTAATCGGGTCTTGATTCGCTTGACGCTGCTG | 8.89 | 11.2 | 8.44 | 3.79 | 9.63 | 10.2 | 6.01
CCGATTAACATCAAAATAGTCCCTGATGTTAATCGGGTCTTGATTCGCTTGACGCTGCTG | 7.45 | 7.77 | 7.5 | 2.01 | 4.37 | 6.34 | 5.5
CCGATTAACATCAAATTTCCCGTTGATGTTAATCGGGTCTTGATTCGCTTGACGCTGCTG | 3.33 | 5.71 | 5.5 | 4.13 | 3.24 | 5.53 | 4.24
CCGATTAACATCAAGAACTTCCCTGATGTTAATCGGGTCTTGATTCGCTTGACGCTGCTG | 3.37 | 3.73 | 3.72 | 2.1 | 2.86 | 4.6 | 2.19
CCGATTAACATCAACAAATTCCCTGATGTTAATCGGGTCTTGATTCGCTTGACGCTGCTG | 3.83 | 5.69 | 6.87 | 4.16 | 5.03 | 4.44 | 4.56
CCGATTAACATCAACTCTCCCCCTGATGTTAATCGGGTCTTGATTCGCTTGACGCTGCTG | 5.78 | 4.61 | 5.62 | 7.94 | 2.14 | 4.72 | 4.41
CCGATTAACATCAGCTTCCCCCCTGATGTTAATCGGGTCTTGATTCGCTTGACGCTGCTG | 5.3 | 4.97 | 5.68 | 7.68 | 4.2 | 4.55 | 4.95
CCGATTAACATCAGGGTATTTTATGATGTTAATCGGGTCTTGATTCGCTTGACGCTGCTG | 5.82 | 8.31 | 7.61 | 3.22 | 5.65 | 7.07 | 5.87
CCGATTAACATCATAAATTCCCATGATGTTAATCGGGTCTTGATTCGCTTGACGCTGCTG | 2.62 | 5.12 | 5.22 | 3.32 | 5.06 | 3.71 | 4.37
CCGATTAACATCAAACTTTCCCCTGATGTTAATCGGGTCTTGATTCGCTTGACGCTGCTG | 7.27 | 8.67 | 9.66 | 8.89 | 4.44 | 7.57 | 6.2
CCGATTAACATCAAATCTTCCCCTGATGTTAATCGGGTCTTGATTCGCTTGACGCTGCTG | 6.29 | 8.14 | 10.4 | 9.84 | 4.74 | 6.11 | 6.14
CCGATTAACATCAGGGGGGTGAATGATGTTAATCGGGTCTTGATTCGCTTGACGCTGCTG | 3.76 | 4.08 | 4.43 | 5.24 | 4.14 | 4.32 | 4.12
CCGATTAACATCAGGGGGAGTAATGATGTTAATCGGGTCTTGATTCGCTTGACGCTGCTG | 5.68 | 4.54 | 5.56 | 6.83 | 3.45 | 4.18 | 5.72
CCGATTAACATCAGGGAATGTTATGATGTTAATCGGGTCTTGATTCGCTTGACGCTGCTG | 2.55 | 4.38 | 3.78 | 2.75 | 1.85 | 5.04 | 3.32

Reference: paper PMC5700166
